# In PubChem BioAssay (EPA / NIEHS):
# Results filed as inconclusive are left out. The source made the active and inactive calls. Rule for the calls, unless noted: active = hit-call score of the fitted dose curve at least 0.9, where 1 is the maximum; inconclusive = response in the unintended direction; inactive = score below 0.9.
# How the values were obtained:
# [1] = TOX21_p53_BLA_p2_viability: Viability Assessment in the Tox21 HCT-116 p53 Agonism Beta-lactamase Assay, Phase 2 (AID 2283591);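 note: compound exposure lasted 16 h at 37 °C; actives lower the ATP signal meaning cytotoxicity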
# Method in brief: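 Cytotoxicity readout: CellTiter-Glo ATP luminescence, 30 min at room temperature, after the beta-lactamase read. Cells were HCT116 exposed 16 h at 37C to compounds pin-transferred at 217-fold dilution from DMSO stocks.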
# [2] = target: Cellular tumor antigen p53 (Homo sapiens) (UniProt P04637); experiment: TOX21_p53_BLA_p2_ratio: Tox21 HCT-116 p53 Agonism Beta-lactamase Assay, Ratio, Phase 2 (AID 2283592)
# Sequence of Cellular tumor antigen p53 (Homo sapiens) (P04637 whole entry, looked up): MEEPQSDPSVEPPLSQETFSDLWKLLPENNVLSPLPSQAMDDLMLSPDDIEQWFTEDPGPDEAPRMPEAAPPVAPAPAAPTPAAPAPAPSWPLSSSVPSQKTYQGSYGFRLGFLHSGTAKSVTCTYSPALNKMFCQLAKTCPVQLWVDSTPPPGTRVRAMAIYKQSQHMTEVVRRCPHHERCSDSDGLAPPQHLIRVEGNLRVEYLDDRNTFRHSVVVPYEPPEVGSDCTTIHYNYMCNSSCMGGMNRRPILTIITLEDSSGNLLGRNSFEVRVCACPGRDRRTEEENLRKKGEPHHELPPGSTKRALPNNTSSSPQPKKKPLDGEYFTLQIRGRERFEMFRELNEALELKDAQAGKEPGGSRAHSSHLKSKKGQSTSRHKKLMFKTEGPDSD
# Method in brief: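 HCT-116 cells with p53-responsive beta-lactamase reporter, 4000 cells/well, preincubated 5 h, then compound in DMSO (217-fold dilution) for 16 h at 37C. CCF4-AM substrate 2 h at room temperature; 460/530 nm emission ratio fitted upward versus DMSO.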
# [3] = TOX21_p53_BLA_p3_viability: Viability Assessment in the Tox21 HCT-116 p53 Agonism Beta-lactamase Assay, Phase 3 (AID 2283593);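 note: cells exposed to compound for 16 h before reading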
# Method in brief: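 Cellular ATP was quantified by CellTiter-Glo luminescence, read after 30 min at room temperature. Beforehand, HCT116 cells (4000/well) received compound 5 h post-seeding, 217-fold diluted from DMSO, then incubated 16 h at 37C.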
# [4] = target: Cellular tumor antigen p53 (Homo sapiens) (UniProt P04637); experiment: TOX21_p53_BLA_p3_ratio: Tox21 HCT-116 p53 Agonism Beta-lactamase Assay, Ratio, Phase 3 (AID 2283596)
# Method in brief: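 HCT116 p53-bla cells (4000/well) given compound in DMSO (217-fold dilution) after 5 h, incubated 16 h at 37C. CCF4-AM substrate 2 h at room temperature; 460/530 nm emission ratio, gain fitted against DMSO.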
# [5] = TOX21_p53_BLA_p4_viability: Viability Assessment in the Tox21 HCT-116 p53 Agonism Beta-lactamase Assay, Phase 4 (AID 2283597);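 note: hits lower the luminescence signal meaning cytotoxicity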
# Method in brief: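 HCT-116 p53-bla cells, 4000/well, dosed after 5 h attachment and incubated 16 h at 37 °C, 5% CO2. Viability from CellTiter-Glo ATP luminescence after 30 min at room temperature, taken after the beta-lactamase read; loss of signal indicates cytotoxicity.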
# [6] = target: Cellular tumor antigen p53 (Homo sapiens) (UniProt P04637); experiment: TOX21_p53_BLA_p5_ratio: Tox21 HCT-116 p53 Agonism Beta-lactamase Assay, Ratio, Phase 5 (AID 2283599)
# Method in brief: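 Beta-lactamase reporter ratio (blue 460 nm over green 530 nm, 405 nm excitation) after 2 h CCF4-AM loading, in HCT-116 cells exposed 16 h at 37 C to compounds pinned at 217-fold dilution. Increases relative to DMSO baseline scored.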
# [7] = target: Cellular tumor antigen p53 (Homo sapiens) (UniProt P04637); experiment: TOX21_p53_BLA_p4_ratio: Tox21 HCT-116 p53 Agonism Beta-lactamase Assay, Ratio, Phase 4 (AID 2283601)
# Method in brief: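 Signal is the blue/green (460nm/530nm) ratio of cleaved versus uncleaved CCF4-AM substrate, read after 2 h substrate loading. Cells were HCT116 carrying the p53-responsive beta-lactamase reporter, dosed 16 h at 37C, 5% CO2; CellTiter-Glo measured in parallel.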
# [8] = TOX21_p53_BLA_p5_viability: Viability Assessment in the Tox21 HCT-116 p53 Agonism Beta-lactamase Assay, Phase 5 (AID 2283600)
# Method in brief: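 HCT-116 p53 beta-lactamase reporter cells, 4000/well, were exposed to compound (pin transfer, 217-fold dilution) for 16 hours at 37C. Cellular ATP was read by CellTiter-Glo luminescence after 30 min at room temperature.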
# [9] = target: Thyroid hormone receptor alpha (Rattus norvegicus) + Thyroid hormone receptor beta (Rattus norvegicus) (UniProt P18113+P63059); experiment: TOX21_TR_LUC_GH3_Antagonist_Followup: Tox21 GH3 Thyroid Hormone Receptor Antagonism Luciferase Follow-Up Assay (AID 2283942)
# Method in brief: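 Confirmatory qHTS, antagonist mode: T3 (1.0 nM final) + test cpd, 15 conc, 92 uM–5nM final, GH3 rat pituitary line, 24 h, 37C. Luc reporter, RLU vs DMSO.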
# THRA (gene 7067) = THRA (gene 7067) (UniProt P10827); experiment: TOX21_TRA_COA_Antagonist_Followup_ratio: Tox21 Thyroid Hormone Receptor alpha Antagonism through Coactivator Recruitment Follow-Up Assay, Ratio (AID 2283953)
# Sequence of THRA (gene 7067) (P10827 whole entry, looked up, the tested form may be a part): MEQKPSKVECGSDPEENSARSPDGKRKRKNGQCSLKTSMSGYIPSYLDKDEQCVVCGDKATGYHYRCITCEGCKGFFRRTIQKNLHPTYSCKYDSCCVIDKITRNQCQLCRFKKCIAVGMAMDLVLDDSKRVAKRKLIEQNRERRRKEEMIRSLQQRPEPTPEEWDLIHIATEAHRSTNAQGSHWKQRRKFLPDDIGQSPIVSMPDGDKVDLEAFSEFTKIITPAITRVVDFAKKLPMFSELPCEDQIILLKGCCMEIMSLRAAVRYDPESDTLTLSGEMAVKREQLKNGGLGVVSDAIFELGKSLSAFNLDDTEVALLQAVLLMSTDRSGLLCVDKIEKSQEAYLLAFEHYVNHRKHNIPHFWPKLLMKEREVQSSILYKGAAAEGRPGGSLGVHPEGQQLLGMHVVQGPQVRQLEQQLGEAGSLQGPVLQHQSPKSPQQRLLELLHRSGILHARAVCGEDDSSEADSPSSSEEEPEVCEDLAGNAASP
# Method in brief: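 520:495 nm emission ratio (excitation 340 nm) reports fluorescein-SRC-2 peptide recruitment to GST-TRα LBD by TR-FRET with Tb anti-GST antibody. Values were normalized to DMSO (0%) and T3 control wells (100%); loss of signal indicated antagonism.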
# THRB (gene 7068) [10] = target: THRB (gene 7068) (UniProt P10828); experiment: TOX21_TRB_BLA_Antagonist_Followup_ratio: Tox21 Thyroid Hormone Receptor beta Antagonism Beta-lactamase (BLA) Follow-Up Assay, Ratio (AID 2283958)
# Sequence of THRB (gene 7068) (P10828 whole entry, looked up, the tested form may be a part): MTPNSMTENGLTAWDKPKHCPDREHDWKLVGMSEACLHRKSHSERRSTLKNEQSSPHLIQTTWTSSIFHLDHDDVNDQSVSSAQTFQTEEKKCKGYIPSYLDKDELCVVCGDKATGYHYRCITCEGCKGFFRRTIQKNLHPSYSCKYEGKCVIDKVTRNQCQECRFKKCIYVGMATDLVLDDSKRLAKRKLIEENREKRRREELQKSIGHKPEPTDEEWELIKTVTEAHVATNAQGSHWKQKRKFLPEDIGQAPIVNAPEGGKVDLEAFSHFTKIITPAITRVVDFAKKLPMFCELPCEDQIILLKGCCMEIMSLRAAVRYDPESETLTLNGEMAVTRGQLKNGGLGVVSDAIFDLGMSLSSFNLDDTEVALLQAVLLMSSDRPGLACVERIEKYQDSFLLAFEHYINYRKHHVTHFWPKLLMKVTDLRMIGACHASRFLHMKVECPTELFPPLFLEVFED
# Method in brief: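 HEK293T cells with a GAL4-TRb LBD fusion and UAS-bla reporter, 3,000 cells/well in phenol red-free DMEM with 2% charcoal-stripped FBS. Exposed 18 h at 37C to 11 concentrations in triplicate; CCF4 460:530 nm ratio after 2 h, DMSO-referenced.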
# [11] = TOX21_TRB_BLA_Antagonist_Followup_viability: Viability Assessment in the Tox21 Thyroid Hormone Receptor beta Antagonism Beta-lactamase (BLA) Follow-Up Assay (AID 2283961)
# Method in brief: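 HEK293T cells with GAL4-human TRβ LBD and UAS-bla reporter, 3,000 cells/well in 2% charcoal-stripped FBS medium; 11-point concentrations in triplicate, 18 h at 37C. Viability from ATP by CellTiter-Glo luminescence, 30 min RT, same plates.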
# THRB (gene 7068) [12] = target: THRB (gene 7068) (UniProt P10828); experiment: TOX21_TRB_COA_Antagonist_Followup_ratio: Tox21 Thyroid Hormone Receptor beta Antagonism through Coactivator Recruitment Follow-Up Assay, Ratio (AID 2283967)
# Method in brief: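 Test compound was incubated with 5.0 nM GST-TRβ LBD in 0.10% BSA. Then 200 nM fluorescein-SRC-2 peptide and 2 nM terbium anti-GST antibody were added. TR-FRET (520:495 nm) was measured and normalized to DMSO and T3 controls.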
# [13] = target: Retinoic acid receptor RXR-alpha (Homo sapiens) (UniProt P19793); experiment: TOX21_TR_RXR_BLA_Antagonist_Followup_ratio: Tox21 Thyroid Hormone Receptor beta Retinoid X Receptor alpha (RXRa) Antagonism Beta-lactamase (BLA) Follow-Up Assay, Ratio (AID 2283972)
# Sequence of Retinoic acid receptor RXR-alpha (Homo sapiens) (P19793 whole entry, looked up): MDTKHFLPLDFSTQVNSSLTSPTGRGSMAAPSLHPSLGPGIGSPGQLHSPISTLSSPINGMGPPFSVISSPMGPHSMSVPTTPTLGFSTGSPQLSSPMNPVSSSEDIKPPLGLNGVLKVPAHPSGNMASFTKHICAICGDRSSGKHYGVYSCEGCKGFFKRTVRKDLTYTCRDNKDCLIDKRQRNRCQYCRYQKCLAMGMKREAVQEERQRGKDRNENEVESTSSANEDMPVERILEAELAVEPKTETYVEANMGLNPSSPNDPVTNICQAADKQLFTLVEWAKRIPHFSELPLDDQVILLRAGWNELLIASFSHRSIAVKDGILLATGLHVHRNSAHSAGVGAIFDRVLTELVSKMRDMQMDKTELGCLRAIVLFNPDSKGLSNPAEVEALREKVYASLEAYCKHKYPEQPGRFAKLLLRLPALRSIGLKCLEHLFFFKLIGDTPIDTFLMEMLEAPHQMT
# Method in brief: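 RXRa-UAS-bla HEK293T cells, 2,500/well in phenol red-free DMEM with 2% charcoal-stripped FBS, 5 h attachment, then compounds (11 concentrations, triplicate) for 16 h at 37C; FRET-B/GCCF4-AM substrate 2 h RT; 460:530 nm ratio, loss of signal vs DMSO.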
# [14] = CCTE_Harrill_HTTr_Viability_MCF7: CCTE's 6-hour Cell Viability Assessment for the High-Throughput Transcriptomics (HTTr) Platform, in MCF-7 cells cultured in DMEM + 10% fetal bovine serum, Harrill Lab (AID 2284010; active = hit-call score of the fitted dose curve at least 0.9, where 1 is the maximum; inactive = score below 0.9)
# Method in brief: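 MCF-7 cells in DMEM + 10% FBS, 384-well, exposed 6 h to an eight-point dilution series. Membrane integrity scored by high-content imaging of propidium iodide exclusion; bidirectional fit versus DMSO.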
# [15] = CCTE_Harrill_HTTr_CellCount_MCF7: CCTE's Cell Proliferation Assessment for the High-Throughput Transcriptomics (HTTr) Platform, Harrill Lab (AID 2284012);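 note: intended direction is loss of nuclei count meaning fewer cells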
# Method in brief: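 MCF7 cells exposed 6 hours to an eight-point dilution series; Hoechst-stained nuclei counted by high-content imaging. Bidirectional curve fitting against DMSO baseline.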
structure (smiles),measurement,setting,value
Cc1cc(Nc2ccc(O)cc2)ccc1N,outcome,[1],inactive
same,outcome,[2],inactive
same,AC50,[3],46.7 µM (active)
same,AC50,[4],41.2 µM (active)
same,outcome,[5],inactive
same,outcome,[6],inactive
same,outcome,[7],inactive
Cc1ncc(C[n+]2csc(CCOP(=O)(O)OP(=O)(O)O)c2C)c(N)n1,outcome,[1],inactive
same,outcome,[2],inactive
same,outcome,[3],inactive
same,outcome,[4],inactive
same,outcome,[5],inactive
same,outcome,[6],inactive
same,outcome,[7],inactive
Cc1ccc2c(Br)cc(Br)c(O)c2n1,outcome,[1],inactive
same,AC50,[2],40.4 µM (active)
same,outcome,[3],inactive
same,outcome,[4],inactive
same,AC50,[5],16.8 µM (active)
same,outcome,[6],inactive
same,AC50,[7],43 µM (active)
OCC(O)CS (centres undefined),outcome,[1],inactive
same,outcome,[2],inactive
same,outcome,[3],inactive
same,outcome,[4],inactive
same,outcome,[5],inactive
same,outcome,[6],inactive
same,outcome,[7],inactive
CN(C)CCCCl,outcome,[1],inactive
same,outcome,[2],inactive
same,outcome,[3],inactive
same,outcome,[4],inactive
same,outcome,[5],inactive
same,outcome,[6],inactive
same,outcome,[7],inactive
CC1(C)S[C@@H]2[C@H](NC(=O)Cc3ccccc3)C(=O)N2[C@H]1C(=O)O (tested in a mixture with another compound),outcome,[1],inactive
same,outcome,[2],inactive
same,outcome,[3],inactive
same,outcome,[4],inactive
same,outcome,[5],inactive
same,outcome,[6],inactive
same,outcome,[7],inactive
O=C(O)C(=O)Nc1cccc(-c2nn[nH]n2)c1,outcome,[1],inactive
same,outcome,[2],inactive
same,outcome,[3],inactive
same,outcome,[4],inactive
same,outcome,[5],inactive
same,outcome,[6],inactive
same,outcome,[7],inactive
CC(C)(S)C(=O)N[C@@H](CS)C(=O)O,outcome,[1],inactive
same,outcome,[2],inactive
same,outcome,[3],inactive
same,outcome,[4],inactive
same,outcome,[5],inactive
same,outcome,[6],inactive
same,outcome,[7],inactive
Cc1nnc(C(C)C)n1C1C[C@H]2CC[C@@H](C1)N2CC[C@@H](NC(=O)C1CCC(F)(F)CC1)c1ccccc1 (some centres undefined),outcome,[1],inactive
same,outcome,[2],inactive
same,outcome,[3],inactive
same,outcome,[4],inactive
same,outcome,[5],inactive
same,outcome,[8],inactive
OC[C@@H](O)[C@H](O)[C@H](O)[C@@H](O)CO,outcome,[1],inactive
same,outcome,[2],inactive
same,outcome,[3],inactive
same,outcome,[4],inactive
same,outcome,[5],inactive
same,outcome,[6],inactive
same,outcome,[7],inactive
C1COC(NC(C2CC2)C2CC2)=N1,outcome,[1],inactive
same,outcome,[2],inactive
same,outcome,[3],inactive
same,outcome,[4],inactive
same,outcome,[5],inactive
same,outcome,[6],inactive
same,AC50,[7],39.6 µM (active)
CC1(C)Oc2ccc(C#N)cc2[C@@H](N2CCCC2=O)[C@@H]1O,outcome,[1],inactive
same,outcome,[2],inactive
same,outcome,[3],inactive
same,outcome,[4],inactive
same,outcome,[5],inactive
same,outcome,[6],inactive
same,outcome,[7],inactive
COc1ccc2nc(NC(=O)Nc3ccccc3)sc2c1,outcome,[1],inactive
same,outcome,[2],inactive
same,outcome,[3],inactive
same,outcome,[4],inactive
same,outcome,[5],inactive
same,outcome,[6],inactive
same,outcome,[7],inactive
same,outcome,[9],inactive
same,outcome,THRA (gene 7067),inactive
same,outcome,THRB (gene 7068) [10],inactive
same,outcome,[11],inactive
same,outcome,THRB (gene 7068) [12],inactive
same,outcome,[13],inactive
CC(C)(C)OC(=O)c1cccc(N)c1,outcome,[1],inactive
same,outcome,[2],inactive
same,outcome,[3],inactive
same,outcome,[4],inactive
same,outcome,[5],inactive
same,outcome,[6],inactive
same,outcome,[7],inactive
O=C(O)c1cc(-c2ccc(F)cc2F)ccc1O,outcome,[1],inactive
same,outcome,[2],inactive
same,outcome,[3],inactive
same,outcome,[4],inactive
same,outcome,[5],inactive
same,outcome,[6],inactive
same,outcome,[7],inactive
CC(C)(C)c1ccc(C(=O)CCCN2CCC(OC(c3ccccc3)c3ccccc3)CC2)cc1,outcome,[1],inactive
same,outcome,[2],inactive
same,AC50,[3],31.1 µM (active)
same,AC50,[4],34.6 µM (active)
same,outcome,[5],inactive
same,outcome,[8],inactive
CNC(=O)c1ccccc1Sc1ccc2c(/C=C/c3ccccn3)n[nH]c2c1,outcome,[1],inactive
same,AC50,[2],0.922 µM (active)
same,outcome,[3],inactive
same,AC50,[4],1.02 µM (active)
same,outcome,[5],inactive
same,AC50,[6],0.894 µM (active)
same,AC50,[7],0.738 µM (active)
O=Cc1cc2ccccc2o1,outcome,[1],inactive
same,outcome,[2],inactive
same,outcome,[3],inactive
same,outcome,[4],inactive
same,outcome,[5],inactive
same,outcome,[6],inactive
same,outcome,[7],inactive
O=C1CCC(c2ccccc2)(C2CCN(Cc3ccccc3)CC2)C(=O)N1 (centres undefined),outcome,[1],inactive
same,outcome,[2],inactive
same,outcome,[3],inactive
same,outcome,[4],inactive
same,outcome,[5],inactive
same,outcome,[6],inactive
same,outcome,[7],inactive
Nc1nc2[nH]cc(CCc3ccc(C(=O)N[C@@H](CCC(=O)O)C(=O)O)cc3)c2c(=O)[nH]1,outcome,[1],inactive
same,outcome,[2],inactive
same,outcome,[3],inactive
same,outcome,[4],inactive
same,outcome,[5],inactive
same,outcome,[6],inactive
same,outcome,[7],inactive
OCC1CC2CC1C1CCC(CO)C21 (centres undefined),outcome,[1],inactive
same,outcome,[2],inactive
same,outcome,[3],inactive
same,outcome,[4],inactive
same,outcome,[5],inactive
same,outcome,[6],inactive
same,outcome,[7],inactive
same,outcome,[14],inactive
same,outcome,[15],inactive
O=[N+]([O-])c1ccc(NCCO)c(OCCO)c1,outcome,[1],inactive
same,outcome,[2],inactive
same,outcome,[3],inactive
same,outcome,[4],inactive
same,outcome,[5],inactive
same,outcome,[6],inactive
same,outcome,[7],inactive
C[C@@H]1CCC[C@H](C)N1,outcome,[1],inactive
same,outcome,[2],inactive
same,outcome,[3],inactive
same,outcome,[4],inactive
same,outcome,[5],inactive
same,outcome,[6],inactive
same,outcome,[7],inactive
CCCC1C(CC)=CC(CC)=CN1c1ccccc1 (centres undefined),outcome,[1],inactive
same,outcome,[2],inactive
same,outcome,[3],inactive
same,outcome,[4],inactive
same,outcome,[5],inactive
same,outcome,[6],inactive
same,outcome,[7],inactive
